mHTT CaM bind: inhibitors of human mutant huntingtin-calmodulin interaction. P42858. AlphaScreen His-mHTT/GST-CaM binding, luminescence. inhibition, % at 15 µM. 190,000 compounds, 3.6% hits;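 further: 0% = both proteins with DMSO and 100% = one protein alone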
Pf apPOL block: Pf-apPOL DNA polymerase inhibition; Recombinant Pf-apPOL, molecular beacon fluorescence, 1.5 h; inhibition, % at 10 µM; 210,000 compounds, 0.25% hits; AID 1794808
* = called active by the depositor. Compounds with a hit are over-represented: about 3.5% of the library has one in this group of screens. No stated cut-off is given here; in the data, active means inhibition above about 50%; inactive means the rest.

`Cc1ccccc1-c1nc(-c2ccc3nncn3c2)no1` gave mHTT CaM bind 13 and Pf apPOL block 5.
N#Cc1c(-c2ccco2)cc(-c2ccco2)[nH]c1=O was read as Pf apPOL block 93*.
Screening CCOc1cccc2cc(C(N)=O)c(=Nc3ccc(C(C)=O)cc3)oc12 returned mHTT CaM bind 2 and Pf apPOL block -10.
CCOc1ccc(Nc2nc(-c3c(C)nc4cc(C)ccn34)cs2)cc1 was read as mHTT CaM bind 67* and Pf apPOL block -26.
For COc1cccc2cc(C(=O)NC(C)=O)c(=Nc3ccc(C#N)cc3)oc12 the results were mHTT CaM bind 2 and Pf apPOL block -3.
Cn1cc(/C=C2\SC(=Nc3ccccc3)NC2=O)c2ccccc21 was read as mHTT CaM bind 55* and Pf apPOL block 1.
CN(C)C1=NS(=O)(=O)c2ccccc21 was read as mHTT CaM bind -2 and Pf apPOL block -2.
For COc1cccc2c1NC(c1ccc(F)cc1)C1CC=CC21 (stereo unspecified) the results were mHTT CaM bind 79* and Pf apPOL block -2.
O=C(CSc1nnnn1-c1ccccc1)c1ccc([N+](=O)[O-])cc1 was read as mHTT CaM bind 7 and Pf apPOL block 2.
For O=C(Nc1nnc(C2CC(=O)N(c3ccc(Cl)cc3)C2)o1)c1ccc(F)cc1 (stereo unspecified) the results were mHTT CaM bind 16 and Pf apPOL block -2.
`CC1CCCCN1CC(O)COc1ccc(C23CC4CC(CC(C4)C2)C3)cc1` (stereo unspecified) gave mHTT CaM bind 100* and Pf apPOL block 0.
For C=CCc1ccccc1OCC(O)CN1CCN(c2ccc(F)cc2)CC1 (stereo unspecified) the results were mHTT CaM bind 75* and Pf apPOL block -13.
For c1ccc2c(Cc3c[nH]c4ccc(-c5ccncc5)cc34)c[nH]c2c1 the results were mHTT CaM bind 100* and Pf apPOL block 3.
`COCCn1cc2c3c(cccc31)CN(C(=O)c1cccc(Cl)c1)CC2` gave mHTT CaM bind 65* and Pf apPOL block -3.
Cc1ccc(C(=O)N2CCC(c3nc(CCNC(=O)C4CC4)cs3)CC2)s1 was read as mHTT CaM bind 15 and Pf apPOL block 1.
COc1ccccc1N(CC(=O)NCc1ccco1)S(C)(=O)=O was read as mHTT CaM bind 4 and Pf apPOL block -9.
For O=C(Cc1ccsc1)N1CCCCC1c1nc(-c2ccncc2)no1 (stereo unspecified) the results were mHTT CaM bind -4 and Pf apPOL block -3.
Nc1cc(C2CCN(C(=O)Nc3ccc(Cl)cc3F)CC2)no1 was read as mHTT CaM bind -9 and Pf apPOL block -6.
For COCCCNC(=O)Cc1cn(C)c2ccccc12 the results were mHTT CaM bind -1 and Pf apPOL block 1.
For O=C1Nc2ccccc2N(O)N1c1cc(Cl)cc(Cl)c1 the results were mHTT CaM bind 3 and Pf apPOL block 7.
Oc1ccc(C=Nc2ccc(Nc3ccccc3)cc2)cc1 was read as mHTT CaM bind 100* and Pf apPOL block -3.
CCC1CCCCN1C/C=C/c1ccccc1[N+](=O)[O-] (stereo unspecified) was read as mHTT CaM bind -8 and Pf apPOL block 0.
COc1ccc(-c2nnc(NC(=O)c3ccc(S(=O)(=O)N4CCOCC4)cc3)o2)cc1 was read as mHTT CaM bind 6 and Pf apPOL block -6.
`N[C@@H](Cc1c[nH]c2ccccc12)C(=O)O` gave Pf apPOL block 5.
Screening Cc1cc(S(=O)(=O)NCC2CCS(=O)(=O)C2)c(Cl)cc1Cl (stereo unspecified) returned mHTT CaM bind -7 and Pf apPOL block 0.
`O=C(c1ccco1)N1CCCC2(CC(c3ccc(Cl)cc3)=CO2)C1` (stereo unspecified) gave mHTT CaM bind -15 and Pf apPOL block -6.
Screening COc1ccc(OC)c(Nc2ncc3c(n2)CCN(Cc2sccc2C)C3)c1 returned mHTT CaM bind 6 and Pf apPOL block -6.
O=c1cccnn1CCNS(=O)(=O)c1ccccc1C(F)(F)F was read as mHTT CaM bind -8 and Pf apPOL block -5.
`CCOc1ccc(S(=O)(=O)N=C2C=CC(=O)c3ccccc32)cc1` gave mHTT CaM bind 72* and Pf apPOL block -4.
Screening O=C1c2ccccc2-c2c1cccc2C(=O)N1CCOCC1 returned mHTT CaM bind -2 and Pf apPOL block 3.
Screening CC(C)(C)C(=O)N1CCN(Cc2ccc3c(c2)OCO3)CC1 returned Pf apPOL block -10.
For CNC(=O)c1cc(C)nc2ccc(F)cc12 the results were mHTT CaM bind 14 and Pf apPOL block -2.
Cc1nn(CCCC(=O)NCc2ccc(Cl)cc2)c(C)c1[N+](=O)[O-] was read as mHTT CaM bind -2 and Pf apPOL block 1.
`O=C(Nc1ccc2nc(-c3ccco3)c(-c3ccco3)nc2c1)N1CCSCC1` gave mHTT CaM bind 84* and Pf apPOL block 2.
CN(CC(=O)Nc1ccc(F)c(Cl)c1)S(=O)(=O)c1ccc2[nH]c3c(c2c1)CCCC3 was read as mHTT CaM bind 66* and Pf apPOL block -7.
O=C(Nc1ccc(N2CCOCC2)c(Cl)c1)c1ccccc1 was read as mHTT CaM bind -7 and Pf apPOL block -156.
O=C(NC(Nc1ccccc1)C(Cl)(Cl)Cl)c1ccc(Br)cc1 (stereo unspecified) was read as mHTT CaM bind 57* and Pf apPOL block 4.
Screening CC(=O)N1CCC2(CC1)N=C(c1ccc(C)c(C)c1)CC(c1cc(Cl)ccc1O)N2 (stereo unspecified) returned mHTT CaM bind 63* and Pf apPOL block -2.
Screening CCC(=O)N1CCc2cc(Br)cc(S(=O)(=O)CCC(=O)NCc3ccccc3)c21 returned mHTT CaM bind 6 and Pf apPOL block -7.
Screening COc1ccc(-c2cc3nc4c(c(=O)n3[nH]2)CN(C(=O)c2n[nH]c3ccccc23)CC4)cc1 returned mHTT CaM bind 28 and Pf apPOL block 17.
For CC(=O)N1CCOc2cc(S(=O)(=O)N3CCC(CN4CCC(C)CC4)CC3)c(C)cc21 the results were mHTT CaM bind -4 and Pf apPOL block 2.
CC1=NCCCN1C(=O)c1c(-c2c(Cl)cccc2Cl)noc1C was read as Pf apPOL block -4.
`Cc1ccc(-c2cc([C@H]3[C@@H]4C=CCC[C@@]4(C)C(=O)N3Cc3ccccc3)ccc2F)cc1` gave mHTT CaM bind 18 and Pf apPOL block -1.
Screening CC1SC(c2ccc(Br)cc2)N(c2ccccc2)C1=O (stereo unspecified) returned mHTT CaM bind -9 and Pf apPOL block -5.
Screening CN(C)c1ccc(NC(=O)c2ccc(N(C)C)cc2)cc1 returned mHTT CaM bind 72* and Pf apPOL block -3.

High-throughput results from PubChem.
